Screen size: about 11,000 compounds; about 310 (2.8%) were called active. No stated cut-off is given here; in the data, active means activity change below about -85%; inactive means the rest. Only a selection was taken, and actives are over-represented in it overall.

The experiment has as its system intestinal alkaline phosphatase [Mus musculus]. The experiment can be described thus: activators of mouse IAP, confirmation, biochemical, luminescence, single concentration (AID 434970). Conditions: purified mouse IAP, CDP-Star luminescence, 30 min, at 10 µM; activation factor: measured here: IAP activation factor, stronger effect = higher value; activity change, negative = activation: stronger effect = lower value.
For the compound `Cc1cccc(N/C(N)=N/c2nc(C)cc(C)n2)c1`, the activation factor was 1.05 and the activity change, negative = activation was -4.7% (inactive).
As for `O=C(NCc1ccc2c(c1)OCO2)c1cccnc1`, the activation factor came to 1.13 and the activity change, negative = activation was -13% (inactive).
For `OC[C@@H]1[C@@H](c2ccc(F)cc2)C(c2ccccc2)=NN1c1ccccc1`, the activation factor was 1.73 and the activity change, negative = activation is -72.9% (inactive).
In the same order, the values of `Cc1cccc(NC(=O)NC2CCCCCCC2)c1` are 2.45 and -145% (active).
With `CCOC(=O)CCc1c(C)c(C#N)c2nc3ccccc3n2c1-n1cnc2ccccc21`, the activation factor amounted to 1.02 and the activity change, negative = activation was -1.8% (inactive).
In the same order, the values of `O=C(Nc1cc(Cl)cc(Cl)c1)N1CCCC1` are 1.62 and -62.2% (inactive).
Turning to `CCOc1ccc2nc(SCC(=O)N(C)C3CCS(=O)(=O)C3)[nH]c2c1` (stereo not given), the activation factor was 0.928 and the activity change, negative = activation is 7.2% (inactive).
In the same order, the values of `COCc1c(C)cc(C)c(/C=N/O)c1C` are 0.951 and 4.9% (inactive).
For `O=C(CCCOc1ccccc1)Nc1nncs1` the same measures were 1.02 and -1.6% (inactive).
For `O=C(O)CCN(CCC(=O)O)c1ccccc1` the same measures were 1.02 and -1.9% (inactive).
Take `CC(OC(=O)c1cccs1)C(=O)NCC1CCCO1` (stereo not given): the activation factor stood at 1.09 and the activity change, negative = activation was -9% (inactive).
In the same order, the values of `O=C(NC[C@@H]1CC[C@@H](Cc2ccc(-c3ccccc3)cc2)O1)Nc1ccc(Br)cc1` are 4.1 and -310% (active).
For `CCOC(=O)c1c(C)[nH]c(O)c1C=Nc1ccc(C(F)(F)F)cc1` the same measures were 0.846 and 15.4% (inactive).
In the same order, the values of `CC(C)N(C(=O)[C@H]1C[C@H](CC(=O)NC(C)(C)C)C(=O)N2CCc3c([nH]c4cc(-c5ccco5)ccc34)[C@]12C)C(C)C` are 1.09 and -9% (inactive).
Turning to `COc1cc2oc(=O)cc(-c3ccc(-c4ccc(F)c(Cl)c4)cc3)c2c(OC)c1OC`, the activation factor turned out to be 0.913 and the activity change, negative = activation is 8.7% (inactive).
In the same order, the values of `CC1=NN(/C(=N\c2nnc(C)s2)Nc2ccc(C(C)(C)C)cc2)[C@H](c2ccc(C)cc2)S1` are 0.976 and 2.45% (inactive).
For `CCCc1c(O)nc(SC2CC(=O)N(c3cc(OC)ccc3OC)C2=O)[nH]c1=O` (stereo not given) the same measures were 1.01 and -0.65% (inactive).
In the same order, the values of `C#CCOCCOCCOCCNc1nc(N2CCN(C(=O)CCCCCCCCCCNC(=O)Cn3cc(CCCCCN)nn3)CC2)nc(N2CCN(C(=O)CCCCCCCCCCNC(=O)[C@@H](CCSC)n3cc(CCO)nn3)CC2)n1` are 3.56 and -256% (active).
For the compound `Cc1ccc(NC(=O)Nc2cc(S(=O)(=O)N(C)C)ccc2C)cc1`, the activation factor was found to be 1.84 and the activity change, negative = activation is -83.7% (inactive).
In the same order, the values of `Cc1ccc(CNC(=O)/C(C#N)=C\c2ccc(N(C)C)cc2)cc1` are 0.817 and 18.4% (inactive).
In the same order, the values of `COc1ccccc1[C@H]1C(c2cccc(Cl)c2)=NN(c2ccccc2)[C@@H]1CO` are 1.54 and -54.1% (inactive).
As for `CC[C@]12c3[nH]c4cc(CCC(=O)N(C)C)ccc4c3CCN1C(=O)[C@@H](CC(=O)NCCCN(C)C)C[C@@H]2C(=O)N1CCN(C(=O)C2CC2)CC1`, the activation factor is 1.05 and the activity change, negative = activation was -4.6% (inactive).
In the same order, the values of `C#CCOCCOCCOCCNc1nc(N2CCN(C(=O)CCCCCCCCCCNC(=O)[C@H](CO)n3cc(CCCSC)nn3)CC2)nc(N2CCN(C(=O)CCCCCCCCCCNC(=O)[C@H](CCCCN)n3cc(C[C@@H](C)CC)nn3)CC2)n1` are 2.83 and -183% (active).
For `C#CCOCCOCCOCCNc1nc(N2CCN(C(=O)CCCCCCCCCCNC(=O)[C@H](CCCCN)n3cc(C)nn3)CC2)nc(N2CCN(C(=O)CCCCCCCCCCNC(=O)[C@@H]([C@H](C)CC)n3cc(CCCCCN)nn3)CC2)n1` the same measures were 3.63 and -263% (active).
For `COc1cccc(NC(=O)C2CCN(Cc3cnn(-c4ccccc4)c3-n3cccc3)CC2)c1` the same measures were 2.01 and -101% (active).
For the compound `Cc1ccc(NC(=O)C2CCN(S(=O)(=O)c3ccc4c(c3)NC(=O)C(C)S4)CC2)cc1Cl` (stereo not given), the activation factor was found to be 1.71 and the activity change, negative = activation is -71.1% (inactive).
In the same order, the values of `O=C(c1ccc(Cn2c(=O)[nH]c3ccccc3c2=O)cc1)N1CCN(c2ccc(F)cc2)CC1` are 1 and 0.05% (inactive).
For `O=C(CSc1ncccn1)NCc1ccccc1` the same measures were 1.02 and -2% (inactive).
Regarding `COc1ccc(C(CCN2CCOCC2)c2c(OC)cc(OC)c3c(-c4ccccc4)cc(=O)oc23)cc1` (stereo not given), the activation factor is 1.07 and the activity change, negative = activation is -7.05% (inactive).
In the same order, the values of `CCCCNC(=O)C(C1CCCCC1)N(CCN(C)C)C(=O)CCCN1C(=O)NC(c2ccc(-c3ccccc3)cc2)C(C(=O)OCc2ccccc2)=C1C` (stereo not given) are 2.49 and -148% (active).
In the same order, the values of `CSc1cccc(NC(=O)Nc2ccc(Cl)cc2)c1` are 2.06 and -106% (active).
For `Cn1c(-c2ccc(F)cc2)cnc1NCc1cccc(F)c1` the same measures were 0.905 and 9.55% (inactive).
With `[N-]=[N+]=CC(=O)CCCN1C(=O)c2ccccc2C1=O`, the activation factor was 1.09 and the activity change, negative = activation is -9.05% (inactive).
For `COC(=O)c1sccc1NC(=O)C12CC3CC(CC(C3)C1)C2` the same measures were 1.03 and -2.7% (inactive).
With `Oc1c(C=C2N=c3ccccc3=N2)sc(=S)n1-c1ccc(F)cc1`, the activation factor amounted to 0.615 and the activity change, negative = activation was 38.5% (inactive).
`O=C(Nc1ccc2ccccc2c1)c1cn(-c2ccccc2)nc1-c1cccs1`: the activation factor was found to be 1.61 and the activity change, negative = activation is -60.9% (inactive).
In the same order, the values of `O=C(Nc1cccc(Cl)c1)Nc1nc(-c2ccc(Cl)cc2)cs1` are 2.1 and -110% (active).
For `C[C@H](CO)N1C[C@H](C)[C@@H](CN(C)C(=O)Nc2ccc(C(F)(F)F)cc2)Oc2ccc(NC(=O)Nc3ccccc3)cc2C1=O` the same measures were 1.71 and -71.5% (inactive).
For `O=C(Nc1ccccc1)Nc1cccc(Cl)c1` the same measures were 2.11 and -111% (active).
Regarding `COc1ccc(-c2noc(CCCC(=O)NCCc3ccccc3)n2)cc1OC`, the activation factor is 0.998 and the activity change, negative = activation is 0.25% (inactive).
For the compound `COc1cc(-c2nnc3n2N=C(c2ccccc2)CS3)cc(OC)c1OC`, the activation factor stood at 0.996 and the activity change, negative = activation is 0.4% (inactive).
For `COc1ccc(CNC(=O)C[C@H]2C[C@H](C(=O)N3CCOCC3)[C@@]3(C)c4[nH]c5cc(CCC(=O)N(C)C)ccc5c4CCN3C2=O)cc1OC` the same measures were 1.08 and -8.2% (inactive).
As for `Cc1ccc(N2C(=O)c3ccc(C(=O)Nc4cccnc4)cc3C2=O)c(C)c1`, the activation factor came to 0.946 and the activity change, negative = activation is 5.45% (inactive).
For `COc1ccc(C2/C=C\CC(NS(=O)(=O)c3ccc(C)cc3)CC(=O)N2Cc2ccccc2F)cc1` (stereo not given) the same measures were 1.18 and -17.7% (inactive).
In the same order, the values of `O=C1/C(=C/c2ccco2)CCc2ccccc21` are 1.04 and -4% (inactive).
In the same order, the values of `N#Cc1nc(COc2ccc(Cl)cc2)oc1N1CCCCCC1` are 0.964 and 3.6% (inactive).
On to `O=C(Nc1ccc(F)cc1)Nc1csc2ccccc12`, for which the activation factor stood at 1.94 and the activity change, negative = activation is -93.7% (inactive).
For `O=C(NC1CCCCC1)N1CCN(c2ccccc2)CC1` the same measures were 0.931 and 6.95% (inactive).
In the same order, the values of `Cc1cccc(C)c1NC(=O)CS(=O)CC(=O)NC1CCCc2ccccc21` (stereo not given) are 1.11 and -11.2% (inactive).
In the same order, the values of `COCCCNC(=O)C[C@H]1C[C@H](C(=O)N2CCCCC2)[C@@]2(CCc3ccccc3)c3[nH]c4ccc(Cl)cc4c3CCN2C1=O` are 1.2 and -19.7% (inactive).
Consider `O=C(NCCc1ccc(F)cc1)N1CCOCC1`, for which the activation factor was found to be 1.01 and the activity change, negative = activation is -0.6% (inactive).
For `C=CCC1[C@H](C)[C@H]2[C@@H]3CC[C@@H](C3)[C@H]2CN1S(=O)(=O)c1ccc(C)cc1` (stereo not given in full) the same measures were 1.12 and -11.8% (inactive).
For `COc1cccc(CN(CC(=O)NC2CCCC2)C(=O)Cn2nnc(-c3cccs3)n2)c1` the same measures were 1.07 and -7.3% (inactive).
For `S=C(NCCC(c1ccccc1)c1ccccc1)Nc1ccccc1Cl` the same measures were 1.84 and -84.1% (inactive).
As to `O=C(CN1N=C(C(F)(F)F)CC1(O)c1ccc([N+](=O)[O-])cc1)c1ccccc1` (stereo not given), the activation factor was 1.07 and the activity change, negative = activation is -7.45% (inactive).
For `O=C(Cn1cnc2c(NCc3ccccc3)ncnc21)NCc1ccccc1` the same measures were 0.932 and 6.8% (inactive).
In the same order, the values of `CC(NC(=O)Nc1ccc(Cl)cc1)c1ccccc1` (stereo not given) are 2.11 and -111% (active).
On to `Fc1ccc2[nH]c3c(NCCN4CCOCC4)ncnc3c2c1`, for which the activation factor came to 1.07 and the activity change, negative = activation is -7.05% (inactive).
In the same order, the values of `CC(C)N(C(=O)[C@H]1C[C@H](CC(=O)NCCCn2ccnc2)C(=O)N2CCc3c([nH]c4cc(CCC(=O)N(C)C)ccc34)[C@]12C)C(C)C` are 0.995 and 0.5% (inactive).
In the same order, the values of `CCN(CC)C(=O)[C@H]1CC(CC(=O)NCCC2=CCCCC2)C(=O)N2CCc3c([nH]c4ccc(OC)cc34)[C@]12C` (stereo not given in full) are 1.07 and -7.45% (inactive).
In the same order, the values of `O=C(Nc1ccccc1-c1ccccc1)NC1CC2CCCC(C1)N2Cc1ccc(F)cc1` (stereo not given) are 3.7 and -270% (active).
As for `COc1cc(O)c2c(c1)OC(C)(C)CC2=O`, the activation factor was 1.08 and the activity change, negative = activation is -7.6% (inactive).
In the same order, the values of `Cc1cccc(N2O[C@H]3C=CC2CCCC3)n1` are 1.02 and -2.2% (inactive).
In the same order, the values of `COc1ccc(-c2cc(C(=O)Nc3cc(C)nn3-c3ccccc3)no2)cc1` are 0.921 and 7.9% (inactive).
For `Cc1oc(-c2cccs2)nc1CSCC(=O)NC1CC1` the same measures were 0.893 and 10.8% (inactive).
For `CC(C)N1CC2=C(OC(N)=C(C#N)C2c2cccnc2)/C(=C/c2cccnc2)C1` (stereo not given), the activation factor was determined as 0.917 and the activity change, negative = activation was 8.3% (inactive).
For `C#CCOCCOCCOCCNc1nc(N2CCN(C(=O)CCCCCCCCCCNC(=O)[C@H](CCCCN)n3cc(C)nn3)CC2)nc(N2CCN(C(=O)CCCCCCCCCCNC(=O)[C@H](CCCN=C(N)N)n3cc(C[C@@H](C)CC)nn3)CC2)n1` the same measures were 3.95 and -295% (active).
In the same order, the values of `FC(F)(F)c1ccc(NC(=S)NC2CCCCC2)cc1` are 1.25 and -24.9% (inactive).
In the same order, the values of `Cc1ccc(NC(=S)NC(NC(=O)c2ccccc2C)C(Cl)(Cl)Cl)c(C)c1` (stereo not given) are 3.11 and -211% (active).
In the case of `Cc1ccc(NC(=O)NCCCc2ccccc2)cc1`, the activation factor turned out to be 1.29 and the activity change, negative = activation was -28.6% (inactive).
In the same order, the values of `Cn1nc(C(=O)Nc2cccc(C(F)(F)F)c2)ccc1=O` are 1.13 and -12.9% (inactive).
`COc1ccc(OC)c(NS(=O)(=O)c2ccc(NC(C)=O)cc2)c1`: the activation factor was 0.988 and the activity change, negative = activation was 1.15% (inactive).
In the same order, the values of `N#Cc1c(-c2ccc(Cl)cc2)ccn2nc(CCC(=O)O)nc12` are 1.15 and -15.3% (inactive).
In the same order, the values of `CCOc1ccc(C2N(c3cc(C)on3)C(=O)C3CCCN32)cc1OC` (stereo not given) are 1.05 and -5.3% (inactive).
In the same order, the values of `C/C(CC(=O)Nc1cccc(Cl)c1)=N\NC(=O)Cc1ccc(Cl)cc1` are 1.02 and -2.2% (inactive).
For the compound `CCOC(=O)C1=CN(Cc2ccco2)S(=O)(=O)N(CC)C1c1cccc(OC)c1` (stereo not given), the activation factor worked out at 1.02 and the activity change, negative = activation was -1.7% (inactive).
For the compound `Cc1ccc2oc(-c3ccc(NC(=O)c4ccc5c(c4)OCO5)cc3)nc2c1`, the activation factor stood at 0.944 and the activity change, negative = activation was 5.6% (inactive).
In the same order, the values of `Cc1cc(NC(=O)C2CCN(S(=O)(=O)c3cnc[nH]3)CC2)ccc1Br` are 0.935 and 6.5% (inactive).
For `Cc1cccc(NC(=O)/C(=C\c2ccco2)NC(=O)c2cccs2)c1` the same measures were 0.978 and 2.15% (inactive).
For `Cc1cc(NC(=O)CC23CC4CC(C2)CC(CC(=O)Nc2cc(C)on2)(C4)C3)no1` the same measures were 1.02 and -1.55% (inactive).

(Values after PubChem BioAssay AID434970 (Sanford-Burnham Center for Chemical Genomics, 2010).)
